High-throughput results (PubChem BioAssay)
Rows were chosen to be rich in hits. Some 14% of all compounds tested hit in one or more screens of this group.
Lassa entry inh – Lassa virus entry inhibition. Lassa virus pseudotype entry inhibition, cell reporter. Potency, µM (highest dose often 37.9 µM), without a hit: top-dose activity change, negative = inhibition, hits mostly inhibitors. 300,000 tested, 1.2% active. AID 540256; calls by dose curve; tested in HEK293 cells; note: potency is the fitted concentration of half-maximal effect; nearly all actives have a fitted effect of over 50% in size
Marburg entry inh – blocks Marburg virus binding to or entry into cells; 300,000 tested, 1.8% active; Potency, µM (highest dose often 37.8 µM), inactives show at the highest dose activity change, negative = inhibition, hits mostly inhibitors; Marburg virus pseudotyped entry inhibition, cell reporter; calls by dose curve; tested in HEK293 cells; note: potency is the fitted concentration of half-maximal effect
HCV inh – HCV inhibition. Huh7.5.1 HCVcc-Cre infection, luciferase reporter, 44 h. Potency, µM (series often up to 41.8 µM), without a hit: at the top dose activity change, negative = inhibition, hits mostly inhibitors. 340,000 tested, 3.4% active; note: potency is the fitted concentration of half-maximal effect
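Compounds are dispensed onto cells plated 4 h earlier at 1,000 per well, with HCVcc-Cre virus (about 0.5 moi) added next. Following 44 h of culture, luminescent signal is measured for 15 sec after 15 min with substrate at room temperature.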
Pf growth 96h – P. falciparum growth inhibition at 96 hours; P. falciparum luciferase reporter growth, 96 h; Potency, µM (doses to about 28.7 µM), for inactives: at the top dose activity change, negative = inhibition, hits mostly inhibitors; 320,000 tested, 6.9% active; note: potency is the fitted concentration of half-maximal effect
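Cell-based qHTS: luciferase-tagged P. falciparum in erythrocytes (2% hematocrit, 0.05% parasitemia final) incubated with compounds for 96 hours, 37 C, 5% CO2; luciferase detection reagent then added and luminescence measured.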
HCMV antiviral – human cytomegalovirus inhibition; HFF cells, HCMV-luciferase reporter, 72 h; active compounds read low; activity change, negative = inhibition, % at 57.5 µM; 410,000 tested, 4.5% active; in the data active = activity change below about -60%; inconclusive = no clear call, values can overlap the other calls; inactive = above about -39%
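Cell-based, HFFs, 1000 cells/well, 16 h 37C; cpds in DMSO + HCMV-luc, MOI 1 PFU/cell; 72 h 37C; OneGlo luminescence after 5 min RT; norm. to buffer vs Salinomycin 10uM.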
Pf growth 48h – P. falciparum growth inhibition at 48 hours (one generation); 310,000 tested, 5.9% active; Potency, µM (titrated, usually from 28.7 µM), without a hit: at the top dose activity change, negative = inhibition, hits mostly inhibitors; P. falciparum luciferase growth in erythrocytes, 48 h; note: potency is the fitted concentration of half-maximal effect
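Here the parasites carry a stable luciferase gene and grow inside erythrocytes in Albumax-based RPMI medium with compound for one erythrocytic cycle. Activity is scored as loss of luminescent signal.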
An asterisk follows results filed as active; [ ] = remark or other dose. Unless noted, calls come from the whole dose curve; as a rule, active = well fitted inhibition curve with a large enough effect; inconclusive = small, poorly fitted or top-dose-only effect, or another doubt; inactive = no such curve, though single readings can be large or run the other way. % is set by controls: 0 for no effect and ±100 for the full control effect.

What do the screens show for `Cc1nn(-c2ccccc2)nc1CNC(=O)c1ncoc1-c1ccccc1`?
HCV inh: 10µM*; Pf growth 96h: 5%; HCMV antiviral: -22; Pf growth 48h: 9%

How did CCN(CC)CCCNC(=O)c1ccc2c(Cl)c3c(nc2c1)CCCC3 do in these assays?
Lassa entry inh: inconclusive; Marburg entry inh: inconclusive; HCV inh: inconclusive; Pf growth 96h: inconclusive; HCMV antiviral: -88*; Pf growth 48h: -13%

Results for CCCCCc1c(-c2cccc(Cl)c2)ncn1CCc1ccccc1OC ?
HCMV antiviral: -6

Results for O=C(Nc1cc([N+](=O)[O-])ccc1N1CCCC1)c1cccs1 ?
Lassa entry inh: 16%[46.1 µM]; Marburg entry inh: 10%[46.1 µM]; HCV inh: inconclusive; Pf growth 96h: 13µM*; HCMV antiviral: -6; Pf growth 48h: inconclusive

What do the screens show for `CCc1nc(SCc2cc(=O)c3cc(C)ccc3[nH]2)n[nH]1`?
Lassa entry inh: -10%[46.1 µM]; HCMV antiviral: -10

How did CC1CCN(C(=O)c2ccc3c(c2)N(Cc2ccccc2)C(=O)c2ccccc2S3(=O)=O)CC1 do in these assays?
Lassa entry inh: -24%[46.1 µM]; Marburg entry inh: inconclusive; HCMV antiviral: -61*

How did Cc1ccc(-n2c(SCC(=O)NC3CCS(=O)(=O)C3)nc3ccccc3c2=O)cc1C (stereo not drawn) do in these assays?
Lassa entry inh: -29%; Marburg entry inh: -24%; HCV inh: 4%; Pf growth 96h: -24%; HCMV antiviral: -15; Pf growth 48h: inconclusive

What do the screens show for `COc1ccc(C)cc1NC(=O)COC(=O)CCC(=O)c1cccs1`?
HCV inh: -2%; Pf growth 96h: -24%; HCMV antiviral: 5; Pf growth 48h: inconclusive

Results for CSc1nc2[nH]c(=O)n(O)c(=O)c2n1Cc1ccccc1 ?
Lassa entry inh: -13%[46.1 µM]; Marburg entry inh: 0%[46.1 µM]; HCV inh: -11%; HCMV antiviral: 31

What do the screens show for `c1ccc(CNc2nc3c(-c4ccccc4)nnn3c3ccccc23)cc1`?
Lassa entry inh: inconclusive; Marburg entry inh: 20%[46.1 µM]; HCMV antiviral: 1

Results for CC1CCN(S(=O)(=O)c2ccc(C(=O)Nc3nnc(C4=COCCO4)o3)cc2)CC1 ?
HCV inh: inconclusive; Pf growth 96h: inconclusive; HCMV antiviral: -70*; Pf growth 48h: inconclusive

How did COc1ccccc1CN1Cc2ccccc2Oc2ccccc2S1(=O)=O do in these assays?
HCMV antiviral: -32

Results for CC(C)(C)C(=O)NC(=S)NNC(=O)C(c1ccccc1)c1ccccc1 ?
HCV inh: inconclusive; Pf growth 96h: inconclusive; Pf growth 48h: 13µM*

How did COc1ccc(CN2C(=O)C(CC(=O)NCc3ccco3)CC(C(=O)N(C(C)C)C(C)C)=C2C)cc1 (stereo not drawn) do in these assays?
HCMV antiviral: 4

What do the screens show for `O=C(Nc1ccc(Cl)cc1C(=O)NCC1CCCO1)c1ccco1` (stereo not drawn)?
Lassa entry inh: 9%; Marburg entry inh: -9%; HCV inh: 2%; HCMV antiviral: 10; Pf growth 48h: -20%

How did O=C(CSc1ccc(Cl)cc1)NNC(=O)c1ccncc1 do in these assays?
Lassa entry inh: 0%; Marburg entry inh: 5%; HCV inh: 16%; Pf growth 96h: 16%; HCMV antiviral: 10; Pf growth 48h: 12%

How did Cc1nc(S(=O)(=O)Nc2ccccc2C(=O)NCC2CC2)cn1C do in these assays?
Lassa entry inh: -1%[46.1 µM]; Marburg entry inh: inconclusive; HCV inh: 19%; Pf growth 96h: 28%; HCMV antiviral: -16; Pf growth 48h: 3.3µM*
